Hit rate of the full screen: of about 5,500 compounds, about 2,000 (36%) were called active. Another 18% or so got no clear call; they are omitted. Cut-off read from the data, not from the text of the source: active = normalized growth mostly below about 0.91 (no sharp cut-off); inconclusive = no clear call, values can overlap the other calls; inactive = mostly above about 0.92. Some of the results follow.
Assay: chemical genetic growth profiling, strain panel (AID 1159580);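 note: tested at 20 µM; growth read once vehicle control cultures reached saturation at 30 °C; 1 = growth at the plate median or of vehicle wells; lower values mean less growth of the strain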
Settings: S. cerevisiae deletion strains, growth OD
[1] = locus YDL101C, strain DUN1, active compounds read low
[2] = locus YHR030C, strain SLT2, active compounds read low

Measured: normalized growth

COc1ccccc1N1CC(C)(C)C(=O)N(C(=O)c2c(F)cccc2Cl)C1=S
inactive: locus YAL013W, strain DEP1, active compounds read low 1.02 | locus YBR229C, strain ROT2, active compounds read low 1.02 | locus YCL061C, strain MRC1, active compounds read low 1.02 | [1] 1.03 | locus YDR150W, strain NUM1, active compounds read low 0.933 | locus YEL061C, strain CIN8, active compounds read low 0.985 | locus YGR078C, strain PAC10, active compounds read low 1.02 | [2] 1.01 | locus YHR087W, strain rtc3, active compounds read low 0.986 | locus YJL187C, strain SWE1, active compounds read low 1.02 | locus YJR043C, strain POL32, active compounds read low 1.03 | locus YJR075W, strain HOC1, active compounds read low 1 | locus YKL190W, strain CNB1, active compounds read low 1 | locus YLR039C, strain RIC1, active compounds read low 0.862 | locus YLR058C, strain SHM2 (second series), active compounds read low 0.995 | locus YLR085C, strain ARP6, active compounds read low 0.984 | locus YLR262C, strain YPT6, active compounds read low 0.86 | locus YML094W, strain GIM5, active compounds read low 1 | locus YMR219W, strain ESC1, active compounds read low 1.02 | locus YMR263W, strain SAP30, active compounds read low 0.954 | locus YNL128W, strain TEP1, active compounds read low 1.02 | locus YNL153C, strain GIM3, active compounds read low 1 | locus YNL298W, strain CLA4 (second series), active compounds read low 1.01 | locus YNL322C, strain KRE1, active compounds read low 1.01 | locus YNR030W, strain Alg12, active compounds read low 1 | locus YPL055C, strain LGE1, active compounds read low 0.899 | locus YPL241C, strain CIN2, active compounds read low 1.01 | locus YPR135W, strain CTF4, active compounds read low 0.985

O=C(Nc1cc(Cl)cc(Cl)c1)c1cc(Cl)ccc1O
active: locus YDR052C, strain DBF4, active compounds read low 0.91 | locus YGR092W, strain DBF2, active compounds read low 0.321 | [2] 0.799 | locus YHR205W, strain SCH9, active compounds read low 0.504 | locus YJL157C, strain FAR1, active compounds read low 0.648 | locus YKL048C, strain ELM1, active compounds read low 0.802 | locus YLR113W, strain HOG1, active compounds read low 0.844 | locus YLR403W, strain SFP1, active compounds read low 0.642 | locus YNL020C, strain ARK1, active compounds read low 0.68 | locus YNL307C, strain MCK1 (second series), active compounds read low 0.615 | locus YPL256C, strain CLN2, active compounds read low 0.836
inactive: locus YAR019C, strain CDC15, active compounds read low 0.93 | locus YBL105C, strain PKC1, active compounds read low 0.94 | locus YBR135W, strain CKS1, active compounds read low 0.922 | locus YBR136W, strain MEC1, active compounds read low 0.943 | locus YBR160W, strain CDC28, active compounds read low 0.934 | locus YDL017W, strain CDC7, active compounds read low 0.936 | locus YDL028C, strain MPS1, active compounds read low 0.94 | [1] 0.981 | locus YDL108W, strain KIN28, active compounds read low 0.924 | locus YDL132W, strain cdc53, active compounds read low 0.917 | locus YDL214C, strain PRR2, active compounds read low 0.785 | locus YDR054C, strain cdc34, active compounds read low 0.921 | locus YDR226W, strain ADK1, active compounds read low 0.973 | locus YDR477W, strain SNF1, active compounds read low 0.838 | locus YER123W, strain YCK3, active compounds read low 0.75 | locus YER133W, strain GLC7, active compounds read low 0.74 | locus YFL009W, strain cdc4, active compounds read low 0.924 | locus YFL029C, strain CAK1, active compounds read low 0.923 | locus YFR003C, strain YPI1, active compounds read low 0.935 | locus YFR019W, strain FAB1, active compounds read low 0.83 | locus YFR028C, strain CDC14, active compounds read low 0.928 | locus YGR040W, strain KSS1, active compounds read low 0.836 | locus YGR052W, strain FMP48, active compounds read low 0.785 | locus YHR079C, strain IRE1, active compounds read low 0.584 | locus YHR082C, strain KSP1, active compounds read low 0.853 | locus YIL147C, strain SLN1, active compounds read low 0.94 | locus YJL095W, strain BCK1, active compounds read low 0.751 | locus YJL128C, strain PBS2, active compounds read low 0.917 | locus YJR016C, strain ILV3, active compounds read low 0.924 | locus YJR066W, strain TOR1 (second series), active compounds read low 0.668 | locus YJR066W, strain TOR1, active compounds read low 0.705 | locus YKL067W, strain YNK1, active compounds read low 0.759 | locus YKL101W, strain HSL1, active compounds read low 0.827 | locus YKL193C, strain SDS22, active compounds read low 0.93 | locus YKL203C, strain TOR2, active compounds read low 0.818 | locus YLR133W, strain CKI1, active compounds read low 0.779 | locus YML070W, strain DAK1, active compounds read low 0.805 | locus YMR001C, strain CDC5, active compounds read low 0.93 | locus YMR205C, strain PFK2 (second series), active compounds read low 0.784 | locus YMR277W, strain FCP1, active compounds read low 0.927 | locus YNL006W, strain LST8, active compounds read low 0.923 | locus YNL161W, strain CBK1, active compounds read low 0.936 | locus YNL183C, strain NPR1, active compounds read low 0.899 | locus YNL207W, strain RIO2, active compounds read low 0.939 | locus YNL222W, strain SSU72, active compounds read low 0.924 | locus YOL078W, strain AVO1, active compounds read low 0.925 | locus YOL136C, strain PFK27, active compounds read low 0.797 | locus YOR061W, strain CKA2, active compounds read low 0.693 | locus YOR119C, strain RIO1, active compounds read low 0.858 | locus YOR231W, strain MKK1, active compounds read low 0.843 | locus YOR329C, strain SCD5, active compounds read low 0.939 | locus YPL031C, strain PHO85, active compounds read low 0.823 | locus YPL153C, strain RAD53, active compounds read low 0.801 | locus YPL204W, strain HRR25, active compounds read low 0.722 | locus YPL209C, strain IPL1, active compounds read low 0.925 | locus YPR025C, strain CCL1, active compounds read low 0.936 | locus YPR106W, strain ISR1, active compounds read low 0.956 | locus YPR111W, strain DBF20, active compounds read low 0.95 | strain NNK1, active compounds read low 0.965 | strain TSCII, active compounds read low 0.938

Reference: PubChem BioAssay AID1159580 (chemical genetic matrix, 2015)
